This is an account of results in PubChem BioAssay (NCI).

Compounds without any hit were thinned out: in the full panel of roughly 83,000, 20% have a hit.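 Step 1: grow cells in 96-well plates. Step 2: add test compound at a single concentration. Step 3: incubate 48 h. Step 4: record percent growth.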 Unmarked numbers belong to inactive results. Activity calls are given as the source filed them. The calls were made as follows: active = growth percent below 10; inactive = the rest.

What all share (experiment): NCI-60 one-dose screen, 48 h (100 = growth as untreated, 0 = no growth, -100 = all killed)
What all share (details): 10 µM unless noted

Experiment [1] has as its system SK-MEL-2 melanoma.
In experiment [2] the test system is EKVX NSCLC.
The subject of experiment [3] is SN12C renal.
Experiment [4] concerns UO-31 renal.
Experiment [5] relates to TK-10 renal.
The test system of experiment [6] is ACHN renal.
Experiment [7] has as its system CAKI-1 renal.
For experiment [8], the system named is A498 renal.
Experiment [9] relates to CCRF-CEM leukemia.
In experiment [10] the test system is MOLT-4 leukemia.

As to `COc1cc(/C=C/C(=O)c2nnn(-c3ccc(Cl)cc3)c2C)cc(OC)c1OC`, the growth in [1] was 51.3%; in experiment [2] it was 10.1%; in experiment [3], 15.5%; in experiment [4], 54%; in experiment [5], 86.7%; in experiment [6], 42.4%. For the same compound, the growth in experiment [7] is 43.2%; in experiment [8] it was 132%; in experiment [9], -19.2% (active); in [10], -10.7% (active).
As for `Cn1cc(-c2nnc(N)nc2-c2c[nH]c3ccc(Br)cc23)c2cc(Br)cnc21`, the growth in [1] was 35.4%; in experiment [2] it was 64.3%; in [3], 63%; in experiment [4], 42.4%; in [5], 37.7%; in experiment [6], 61.3%. Moreover, the growth in experiment [7] was 33%; in experiment [8], 39.4%; in [9], 28%; in [10], 11.7%.
For `C=C1CCC2C3(C)COC(c4ccc(F)cc4)OC3CCC2(C)C1C/C=C1/C(=O)OCC1O` (stereo not given), the growth is -63.2% (active) in [1]; 5.53% (active) in [2]; -11.3% (active) in experiment [3]; -90.6% (active) in experiment [4]; -35.8% (active) in experiment [5]; -97.6% (active) in experiment [6]. In addition, the growth in [7] is -5.17% (active); in experiment [8], 89.6%; in experiment [9], 11.4%; in experiment [10] it was 8.65% (active).
In the case of `O=C(/C=C/c1cccc(OCc2ccc(F)cc2)c1)c1nc2ccccc2[nH]1`, the growth is 104% in [1]; 38% in [2]; 76.9% in experiment [3]; 69.4% in experiment [4]; 79% in [5]; 78.9% in experiment [6]. Besides, the growth in [7] was 67.3%; in experiment [8], 112%; in experiment [9] it was 6.9% (active); in [10], -11.2% (active).
Turning to `CN1C(=O)/C(=C/c2ccc(C(=O)Nc3ncc(Cc4ccc(Cl)cc4Cl)s3)cc2)SC1=S`, the growth in experiment [1] was 19.7%; in experiment [2], 63%; in experiment [3], 36.1%; in experiment [4], 40.4%; in experiment [5] it was 71.4%; in experiment [6], 31.3%. The growth is 30.1% in [7], 87.6% in experiment [8], 40.2% in experiment [9] and 31.1% in experiment [10].
As to `COC1=C[C@]23CCC(=O)N2CCc2cc4c(cc2[C@@H]3[C@@H]1OC(=O)[C@H](C)O)OCO4`, the growth in experiment [1] is 58.5%; in [2], 43%; in experiment [3], 57.8%; in [4] it was 26.4%; in experiment [5], 47.7%; in experiment [6] it was 5.84% (active). Moreover, the growth in [7] is 15%; in [8], -9.89% (active); in experiment [9], 1.16% (active); in experiment [10], 2.59% (active).
In the case of `COc1ccc(-c2ccnc(SCc3cc4ccccc4[nH]c3=O)n2)cc1OC`, the growth in [1] was 17.4%; in experiment [2] it was -16.6% (active); in experiment [3], -37.6% (active); in experiment [4], -73.4% (active); in experiment [5] it was 22.9%; in experiment [6], -76.6% (active). Moreover, the growth in [7] is -67% (active); in experiment [8], -18.9% (active); in experiment [9], 106%; in [10], 74%.
Take `COc1ccc2[nH]c(O)c(N=NC(=O)COc3ccc(NC(=O)Nc4ccccc4)cc3)c2c1`: the growth was 43.6% in [1]; 65.4% in experiment [2]; 25% in experiment [3]; 94.5% in [4]; 113% in experiment [5]; 94.2% in [6]. Further, the growth is 82.5% in [7], 71.7% in [8], 77.9% in [9] and 77.1% in experiment [10].
For `Cc1c(C(=O)NNC(=O)c2ccc(Cl)cc2)nnn1-c1ccc(Cl)cc1`, the growth in experiment [1] was 106%; in experiment [2], 91.5%; in experiment [3], 94.7%; in experiment [4], 74.1%; in experiment [5] it was 96.1%; in experiment [6], 103%. In addition, the growth is 87.2% in experiment [7], 105% in experiment [8], 88.4% in experiment [9] and 85.4% in experiment [10].
Take `COc1ccc(NC(=O)[C@H](CO)NC(=O)OC(C)(C)C)cc1C(=O)Nc1cccc(C2CC(=O)c3c(cc(OC)c(OC)c3OC)O2)c1` (stereo not given in full): the growth was 53.1% in [1]; 81.2% in experiment [2]; 49% in experiment [3]; 40.4% in experiment [4]; 103% in experiment [5]; 56.2% in [6]. Besides, the growth in experiment [7] is 38.6%; in [8], 105%; in experiment [9], 23.3%; in experiment [10] it was 16.2%.
For the compound `C#C[C@]1(O)CC[C@H]2[C@@H]3CC=C4c5sc(-c6ccc([N+](=O)[O-])cc6)nc5CC[C@]4(C)[C@H]3CC[C@@]21C`, the growth in experiment [1] is -42.8% (active); in experiment [2] it was -61.6% (active); in [3] it was 57%; in experiment [4], -44.8% (active); in experiment [5], 52%; in [6], 3.11% (active). For the same compound, the growth in experiment [7] was 23.1%; in [8], 6.18% (active); in experiment [9] it was 9.17% (active); in [10], 10%.
On to `CC(=O)Nc1ccc(-n2cnc3cc(-c4ccc(O)cc4)ccc32)cc1C(F)(F)F`, for which the growth is 17.4% in [1]; 27.3% in experiment [2]; 15.6% in [3]; 10.3% in [4]; 33% in experiment [5]; 6.32% (active) in [6]. For the same compound, the growth in experiment [7] is 28.6%; in [8] it was 57.1%; in experiment [9] it was 40.5%; in experiment [10] it was 29.6%.
On to `Cc1cccc(NC(=O)CN2CCN(c3ncnc4c3cnn4-c3ccccc3)CC2)c1`, for which the growth in experiment [1] was 80.2%; in experiment [2] it was 85.9%; in experiment [3], 83.4%; in experiment [4] it was 54.9%; in experiment [5] it was 130%; in experiment [6] it was 79.9%. The growth in experiment [7] is 82.9%; in experiment [8] it was 98%; in [9], 76.7%; in [10] it was 75%.
Regarding `O=c1[nH]n(C(=S)N/N=C/c2ccccc2Cl)c(=O)c2ccccc12`, the growth in [1] is -33% (active); in experiment [2], -35.4% (active); in [3], 7.3% (active); in experiment [4], 15.6%; in [5], 25.8%; in [6], 5.27% (active). Further, the growth in [7] was 27.5%; in experiment [8], 38.7%; in experiment [9], -11.2% (active); in experiment [10], -1.75% (active).
As to `CNS(=O)(=O)c1ccc(Nc2ccc(C(F)(F)F)cc2)c(-c2cn(C)cn2)c1`, the growth was 63.8% in experiment [1]; 49% in experiment [2]; 41.9% in [3]; 9.13% (active) in experiment [4]; 46.6% in [5]; 48.9% in [6]. Moreover, the growth in [7] was 60.8%; in experiment [8], 50.7%; in experiment [9], 51.2%; in experiment [10], 37.1%.
On to `Cc1nc(Nc2ncc(C(=O)Nc3c(C)cccc3Cl)s2)cc(N2CCN(CCCNC(=O)COc3ccc(C4CCC(=O)NC4=O)cc3)CC2)n1` (stereo not given), for which the growth is 109% in experiment [1]; 58.6% in experiment [2]; 25.2% in experiment [3]; 38.4% in experiment [4]; -7.44% (active) in experiment [5]; 8.27% (active) in experiment [6]. The growth in [7] was -30.7% (active); in [8], 7.95% (active); in [9], 95.1%; in [10], 48.9%.
